Assay results from PubChem BioAssay (NCATS).
Inconclusive results are not listed. A call without a number means that no potency is given here. Activity calls are given as the source filed them. Calls follow the shape of the dose curve; as a rule, active = well fitted inhibition curve with a large enough effect; inconclusive = small, poorly fitted or top-dose-only effect; inactive = no such curve, though single readings can be large or run the other way.

Target: Retinal dehydrogenase 2 (Homo sapiens) (UniProt O94788)
Experiment: qHTS for Inhibitors of the Aldehyde Dehydrogenase Family (ALDH1A2) Confirmation screens (AID 2061314); also: nearly all actives have a fitted effect of over 65% in size
Conditions: ALDH1A2 enzyme inhibition qHTS confirmation; series mostly up to 45.9 µM
Potency is read from the fitted curve at half-maximal effect.

Structure (SMILES)	Potency
N#Cc1c(-c2cccc(Cl)c2)no[n+]1[O-]	5.04 µM (active)
COc1ccc(C2=Nn3c(nnc3-c3cccc(OC)c3OC)SC2)c(OC)c1	inactive
CN(C)CCCNC(=O)c1ccc(-c2cnc3c(O)cccc3c2)cc1	inactive
O=C(CN1C(=O)N/C(=C\c2cn(-c3cccc(C(=O)O)c3)cn2)C1=O)Nc1ccccc1Cl	inactive
CN1CCN(c2ccc(Nc3nn4c(=O)c5ccccc5nc4s3)cc2)CC1	14.2 µM (active)
O=S(=O)(c1ccccc1)N1CCN(c2nc(-c3ccc(Br)cc3)cs2)CC1	inactive
Cc1cc(-c2nnc3n2CCCCC3)c(C)n1-c1ccc(Cl)c(Cl)c1	20.1 µM (active)
Cc1ccnc(CC(=S)N2CCN(c3cccc(C(F)(F)F)c3)CC2)c1	12.7 µM (active)
COc1ccc(C2=Nn3c(nnc3-c3cc(OC)ccc3OC)SC2)cc1	inactive
CNc1oc(-c2c[nH]c3ccccc23)nc1C#N	inactive
N#Cc1nc(Nc2ccc3ccccc3c2)nc(NC2CCCC2)n1	22.5 µM (active)
Cc1cc(-c2nnc3n2CCCC3)c(C)n1-c1ccccc1	inactive
COc1ccc(C2Nc3ccccc3C(=O)N2Cc2ccc(CNC(=O)CO)cc2)cc1COc1ccc(NC(C)=O)cc1 (centres undefined)	12.7 µM (active)
COc1cc2ncnc(N(C)Cc3csc(C)n3)c2cc1-c1ccc2c(c1)OCO2	inactive
N#Cc1nc(Nc2ccccc2)nc(NC2CCCCC2)n1	inactive
Cc1cc(C)nc(NC(=S)N2CC3CN(c4ncc(C(F)(F)F)cc4Cl)CC3C2)c1 (centres undefined)	inactive
O=[S+]([O-])(Nc1ccc(-c2nc3ccccc3[nH]2)cc1)c1ccc2c(c1)OCO2	15.9 µM (active)
FC(F)Oc1ccc(C2=Nn3c(nnc3-c3ccccc3C(F)(F)F)SC2)cc1OCC1CC1	17.9 µM (active)
FC(F)(F)c1ccc(-c2ccc(CNc3nc(-c4ccccc4C(F)(F)F)nc4ccccc34)cc2)cn1	25.2 µM (active)
COc1ccc(C2Nc3ccccc3C(=O)N2Cc2ccncc2)cc1COc1ccc(NC(C)=O)cc1 (centres undefined)	5.04 µM (active)
O=C(Nc1nc(-c2ccccc2)cs1)c1ccncc1NS(=O)(=O)c1ccc2ccccc2c1	7.12 µM (active)
O=C(Nc1cncc(Cc2ccccc2)c1)c1ccc(-c2cccc([N+](=O)[O-])c2)o1	12.7 µM (active)
O=C([C@H](Cc1ccc(O[S+](=O)([O-])c2cccnc2)cc1)N[S+](=O)([O-])c1ccccn1)N1CCN(c2ccccc2)CC1	7.98 µM (active)
O=C(NCCCCc1ccccc1)C1CCN(c2nc(-c3ccc(Br)cc3)cs2)CC1	inactive
COc1ccc(C2=Nn3c(nnc3-c3ccc(OC)cc3)SC2)cc1	inactive

Target: Retinaldehyde dehydrogenase 3 (Homo sapiens) (UniProt P47895)
Experiment: qHTS for Inhibitors of the Aldehyde Dehydrogenase Family (ALDH1A3) Primary screen (AID 2061315)
Conditions: ALDH inhibition qHTS; series mostly up to 56 µM

Structure (SMILES)	Potency
N#Cc1c(-c2cccc(Cl)c2)no[n+]1[O-]	inactive
COc1ccc(C2=Nn3c(nnc3-c3cccc(OC)c3OC)SC2)c(OC)c1	inactive
COc1ccc(C2Nc3ccccc3C(=O)N2CCc2ccccc2)cc1COc1ccc(NC(C)=O)cc1 (centres undefined)	inactive
CN(C)CCCNC(=O)c1ccc(-c2cnc3c(O)cccc3c2)cc1	inactive
O=C(CN1C(=O)N/C(=C\c2cn(-c3cccc(C(=O)O)c3)cn2)C1=O)Nc1ccccc1Cl	inactive
CN1CCN(c2ccc(Nc3nn4c(=O)c5ccccc5nc4s3)cc2)CC1	inactive
COc1ccc(C2Nc3ccccc3C(=O)N2Cc2ccccn2)cc1COc1ccc(NC(C)=O)cc1 (centres undefined)	inactive
O=C(c1cccs1)c1nonc1C(=O)c1cccs1	inactive
COc1ccc(C2Nc3ccccc3C(=O)N2Cc2ccco2)cc1COc1ccc(NC(C)=O)cc1 (centres undefined)	inactive
O=S(=O)(c1ccccc1)N1CCN(c2nc(-c3ccc(Br)cc3)cs2)CC1	inactive
Cc1cc(-c2nnc3n2CCCCC3)c(C)n1-c1ccc(Cl)c(Cl)c1	inactive
COc1ccc(OCc2cc(C3Nc4ccccc4C(=O)N3Cc3ccccc3)ccc2OC)cc1 (centres undefined)	inactive
Cc1ccnc(CC(=S)N2CCN(c3cccc(C(F)(F)F)c3)CC2)c1	inactive
COc1ccc(C2=Nn3c(nnc3-c3cc(OC)ccc3OC)SC2)cc1	inactive
COc1ccc(C2Nc3ccccc3C(=O)N2Cc2ccccc2)cc1COc1ccc(NC(C)=O)cc1 (centres undefined)	inactive
CNc1oc(-c2c[nH]c3ccccc23)nc1C#N	inactive
N#Cc1nc(Nc2ccc3ccccc3c2)nc(NC2CCCC2)n1	inactive
O=C(O)c1ccc(-n2cccc2/C=C2\SC(=O)N(Cc3ccc(F)cc3)C2=O)cc1	inactive
COc1ccc(C2Nc3ccccc3C(=O)N2CCc2ccc(Cl)cc2Cl)cc1COc1ccc(NC(C)=O)cc1 (centres undefined)	inactive
Cc1cc(-c2nnc3n2CCCC3)c(C)n1-c1ccccc1	inactive

Structure (SMILES)	Potency
COc1ccc(C2Nc3ccccc3C(=O)N2Cc2ccc(CNC(=O)CO)cc2)cc1COc1ccc(NC(C)=O)cc1 (centres undefined)	inactive
COc1ccc(C2Nc3ccccc3C(=O)N2CCCN(C)C)cc1COc1ccc(NC(C)=O)cc1 (centres undefined)	inactive
COc1cc2ncnc(N(C)Cc3csc(C)n3)c2cc1-c1ccc2c(c1)OCO2	inactive
N#Cc1nc(Nc2ccccc2)nc(NC2CCCCC2)n1	inactive
O=C(O)C1CCN(c2ncc(-c3ccc4c(c3)OCCCO4)s2)CC1	0.447 µM (active)
N#Cc1nc(Nc2ccc(F)cc2)nc(NC2CCCC2)n1	inactive
COc1ccc(S(=O)(=O)N2CCN(S(=O)(=O)c3ccc4c(c3)OCCO4)CC2)cc1	inactive
O=[S+]([O-])(Nc1ccc(-c2nc3ccccc3[nH]2)cc1)c1ccc2c(c1)OCO2	inactive
FC(F)Oc1ccc(C2=Nn3c(nnc3-c3ccccc3C(F)(F)F)SC2)cc1OCC1CC1	inactive
FC(F)(F)c1ccc(-c2ccc(CNc3nc(-c4ccccc4C(F)(F)F)nc4ccccc34)cc2)cn1	inactive
COc1ccc(C2Nc3ccccc3C(=O)N2Cc2ccncc2)cc1COc1ccc(NC(C)=O)cc1 (centres undefined)	inactive
O=C(Nc1nc(-c2ccccc2)cs1)c1ccncc1NS(=O)(=O)c1ccc2ccccc2c1	inactive
O=C(Nc1nc(-c2ccccc2)cs1)c1ccncc1NS(=O)(=O)c1ccccc1Cl	inactive
O=C(Nc1cncc(Cc2ccccc2)c1)c1ccc(-c2cccc([N+](=O)[O-])c2)o1	inactive
O=C([C@H](Cc1ccc(O[S+](=O)([O-])c2cccnc2)cc1)N[S+](=O)([O-])c1ccccn1)N1CCN(c2ccccc2)CC1	inactive
O=S(=O)(c1ccc2c(c1)OCO2)N1CCN(S(=O)(=O)c2c(F)cccc2F)CC1	inactive
O=C(NCCCCc1ccccc1)C1CCN(c2nc(-c3ccc(Br)cc3)cs2)CC1	inactive
CCCCN(C)C(=O)Cn1nc(-c2ccc(Cl)cc2)ccc1=O	inactive
COc1ccc(C2=Nn3c(nnc3-c3ccc(OC)cc3)SC2)cc1	inactive
